# HT1080 IDH1KD tx: qHTS for induction of synthetic lethality in tumor cells producing 2HG: qHTS for the HT-1080-IDH1KD cell line | Potency, µM (top dose mostly 46.1 µM), hits mostly cytotoxic | 2% of 360,000 active | AID 686971, 2013 | HT-1080 IDH1 knockdown viability, ATP luminescence, 48 h
#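 Luminescent ATP read-out (CellTiter-Glo, 10 min at room temperature) after 48 h compound exposure at 37 °C gave viability of IDH1-knockdown HT-1080 cells. Activity was normalised to DMSO and cell-free wells, then fitted as concentration-response curves.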
# HT1080NT lethal: qHTS for induction of synthetic lethality in tumor cells producing 2HG: qHTS for the HT-1080-NT fibrosarcoma cell line | HT-1080-NT fibrosarcoma viability, CellTiter-Glo ATP luminescence, 48 h | Potency, µM (series often up to 46.1 µM), actives largely listed as cytotoxic | 1.6% of 360,000 active;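 note: NT is the 2HG producing partner of a matched IDH1 knockdown line; nearly all actives have a fitted effect of over 55% in size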
#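 Fibrosarcoma NT cells, 750 per well in 5% FBS RPMI, were exposed to compound for 48 hours. Viability: CellTiter-Glo luminescence.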
# DT40 TDP1 CPT: qHTS for Inhibitors of human tyrosyl-DNA phosphodiesterase 1 (TDP1): qHTS in cells in presence of CPT; chicken DT40 Tdp1-/-;hTDP1 cells + 20 nM CPT, ATP luminescence, 48 h; Potency, µM (highest dose often 46.2 µM), usual class: inhibitors; 12% of 420,000 active; AID 686979, 2013; note: nearly all actives have a fitted effect of over 55% in size
#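 Cell growth measured by CellTiter-Glo luminescence after a minimum 48 h, 37 C compound exposure with 20 nM CPT in Tdp1-knockout DT40 cells stably expressing hTDP1, seeded 400/well; qHTS titration format.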
# IL1B secr inh: qHTS for Inhibitors of Inflammasome Signaling: IL-1-beta AlphaLISA Primary Screen; THP-1 LPS/ATP IL-1B secretion, AlphaLISA, 16 h; active compounds read low; activity change, % at 57.5 µM; 4.7% of 360,000 active; in the data active = activity change below about -50%; inconclusive = mostly about -30% to -49%
#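 THP-1 cells pretreated 1 hr with compounds (up to 57.5 uM final), then stimulated with LPS (250 ng/mL final) plus ATP (1.25 mM final); secreted IL-1B measured by AlphaLISA after 16 hr, decreased signal indicating inhibition.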
# DT40 TDP1 no CPT: qHTS for Inhibitors of human tyrosyl-DNA phosphodiesterase 1 (TDP1): qHTS in cells in absence of CPT; DT40 Tdp1-/- hTDP1 cells, no CPT, ATP luminescence, 48 h; Potency, µM (doses to about 46.2 µM), hits mostly inhibitors; 15% of 420,000 active; note: nearly all actives have a fitted effect of over 55% in size
#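 Readout: luminescence from CellTiter-Glo after 30 min in the dark at RT. Cells: DT40 Tdp1-/- with stable hTDP1, 400/well. Exposure: compounds alone, ≥48 hr, 37 °C.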
# uPA surface inh: qHTS for Inhibitors of Cell Surface uPA Generation; 0.31% of 330,000 active; cell surface uPA generation assay, qHTS; Potency, µM (doses to about 38.3 µM), actives largely listed as inhibitors; AID 540303, 2011; active = well fitted inhibition curve with a large enough effect; inconclusive = small, poorly fitted or top-dose-only effect; inactive = no such curve, though single readings can be large or run the other way; tested in mouse RAW 264.7 cells; note: nearly all actives have a fitted effect of over 55% in size
# A number is an active result; 0 = inactive; ? = inconclusive; - = not tested or not shown; [ ] = remark or other dose. Most compounds without a hit are left out; they make up all but 19% or so of the library. Unless noted, calls come from the whole dose curve; as a rule, active = well fitted curve in the direction sought with a large enough effect; inconclusive = small, poorly fitted or top-dose-only effect, or another doubt; inactive = no such curve, though single readings can be large; an effect the other way counts as inactive or inconclusive.
SMILES,HT1080 IDH1KD tx,HT1080NT lethal,DT40 TDP1 CPT,IL1B secr inh,DT40 TDP1 no CPT,uPA surface inh
Cc1cccc(Cc2cnc(NC(=O)c3ccc4c(c3)CC(c3ccccc3)OC4=O)s2)c1 (stereo not given),-,-,26µM,-,21µM,-
NC(=O)c1c(NC(=O)c2ccc(S(=O)(=O)N(CCCl)CCCl)cc2)sc2c1CCCCC2,0,0,10µM,0,15µM,0
CC(=O)c1ccc(-c2cccc(-c3nc4ccccn4c3NC3CCCCC3)c2)cc1,?,?,23µM,-66,15µM,?
C[C@]12CC[C@H](O)C[C@H]1CC[C@@H]1[C@@H]2C[C@@H](O)[C@]2(C)[C@@H](C3=CC(=O)OC3)CC[C@]12O,0.82µM,2.06µM,0,-65.8,?,0
COC(=O)C1=C(c2ccc(OC)c(OC)c2)C[C@@H]2CC[C@H]1N2C(=O)N1CCC(O)CC1,0,0,0,0,0,0
CC(=O)O[C@H]1C(=O)[C@@]2(C)C([C@H](OC(=O)c3ccccc3)[C@]3(O)C[C@H](O)C(C)=C1C3(C)C)[C@]1(OC(C)=O)CO[C@@H]1C[C@H]2O (stereo not given in full),0,0,7.31µM,0,5.8µM,?
S=C1Nc2ccccc2Sc2ccccc21,0,0,0,0,0,0
CN1c2ccccc2C(NCCCCCCC(=O)O)c2ccc(Cl)cc2S1(=O)=O (stereo not given),-,-,0,-,?,-
CC1c2ccccc2-n2nncc2CN1C (stereo not given),0,0,0,0,0,0
O=[N+]([O-])c1cc(C(F)(F)F)c(Cl)c([N+](=O)[O-])c1Nc1ncc(C(F)(F)F)cc1Cl,-,-,0.1µM,-,0.025µM,-
C[C@H]1[C@@H](OS(=O)(=O)O)C[C@@H]2C[C@H]([C@@H](O)c3cc(=O)[nH]c(=O)[nH]3)NC3=NC[C@H]1N32,-,2.06µM,2.31µM,0,3.66µM,-
O=C(CCN1CCOCC1)c1ccc(N2CCCCC2)cc1,0,0,1.6µM,-73,4.1µM,?
CC[C@H]1C[C@H]2[C@@H]3CCC4=CC(=O)CC[C@@H]4[C@H]3CC[C@]2(C)[C@H]1O,-,-,?,-,0,-
COc1ccccc1CCNC1CCCCCC1,0,0,?,0,0,0
FC(F)(F)c1ccc(NC2=NCCCS2)cc1,0,0,0,0,0,0
COc1ccc(C(=O)C2CCCN(C3CSCCSC3)C2)c(C)c1 (stereo not given),0,0,?,0,?,0
CCCc1cc(N2CCN(c3cccc(C)c3C)CC2)n2cnnc2n1,-,-,16µM,-,18µM,-
CCCCOC1OCN(C2CCCCC2)CC1(C)C (stereo not given),0,0,0,0,?,-
O=C1NC(=O)C(CCc2ccncc2)(CCc2ccncc2)C(=O)N1Cc1ccc(F)cc1,0,0,15µM,0,?,0
Cc1ccc(-c2csc(NC(CO)c3nc4ccccc4n3CCOCCO)n2)cc1 (stereo not given),0,0,?,0,23.1µM,0
Cc1ccc(N2C(=O)CC(=O)NC2=O)cc1,0,0,0,0,0,-
CCCNC(=O)N1[C@H]2CC[C@@H]1C(C(=O)OC)=C(c1ccc(OC(F)(F)F)cc1)C2,0,0,?,0,14.6µM,0
O=[N+]([O-])c1ccccc1CN1CC=C(c2ccc(F)cc2)CC1,0,0,23µM,0,?,0
COc1cccc(C2CC3C(=O)C=CC2N3Cc2ccccc2)c1 (stereo not given),0,0,21µM,?,16µM,0
COc1cc(OC)c(OC)cc1CNCCc1ccc2c(c1)OCO2,0,0,?,0,?,0
SMILES,HT1080 IDH1KD tx,HT1080NT lethal,DT40 TDP1 CPT,IL1B secr inh,DT40 TDP1 no CPT,uPA surface inh
CC(C)(C)C(=O)O[C@H]1CC[C@@]2(C)C(=CC(=O)C3C2CC[C@]2(C)C(=O)[C@@H](F)CC32)C1 (stereo not given in full),0,0,?,-77.1,?,0
C=CCn1c(O)c(C(C)=NC2CCN(Cc3ccccc3)CC2)c(=O)[nH]c1=O,0,0,0,0,0,0
COC(=O)[C@@H]1N=C(c2ccc(OC)cc2)O[C@]12C(=O)N(Cc1ccccc1)c1ccccc12,0,0,?,0,?,-
O=C(Nc1ccccc1)N1CCC2(CC1)OCCO2,0,0,0,0,0,0
NCC[C@H](O)C(=O)N[C@@H]1C[C@H](N)[C@@H](O[C@H]2O[C@H](CN)[C@@H](O)[C@H](O)[C@H]2N)[C@H](O[C@@H]2O[C@H](CO)[C@@H](O)[C@H]2O)[C@H]1O,-,-,0,-,0,-
Cc1nc2cc(C(F)(F)F)ccc2n1C1CCN(Cc2nnnn2Cc2cccs2)CC1,0,0,16µM,?,16µM,0
CC(=NCCN(C)C)c1c(O)n(Cc2ccccc2)c(=O)[nH]c1=O,0,0,0,0,0,0
CC[C@]1(O)CC[C@H]2[C@@H]3CCC4=CCCC[C@@H]4[C@H]3CC[C@@]21C,-,-,7.5µM,-,5.31µM,-
CC(C)Cn1c(O)c(N=NC(=O)c2cccc(S(=O)(=O)N3CCCCC3)c2)c2ccccc21,0,0,16.4µM,?,13µM,?
CSc1ccccc1NC(=O)CN(C)CC(=O)c1[nH]c(C)c(C(C)=O)c1C,0,0,15µM,0,15µM,0
COC(=O)c1c2[n+](cc3cc(OC)c(OC)cc13)CCc1cc(OC)c(OC)cc1-2,0,0,18µM,0,21µM,0
Cn1cc(NC(=O)CCl)cn1,?,?,?,-101.5,?,0
O=C(NCc1ccc(Cl)cc1)C1CCCN(C(=O)c2cnn(-c3ccc(F)cc3)c2-n2cccc2)C1 (stereo not given),-,-,8.2µM,-,5.8µM,-
Cc1cc2oc(=O)cc(-c3ccccc3)c2c(C)c1-c1ccc(CO)cc1,0,0,18.4µM,0,18.4µM,0
CN1CCc2cc(O)cc3c2C1Cc1ccc(O)c(O)c1-3 (stereo not given),-,-,2.6µM,-,2.1µM,-
Cc1cc(C)cc(-n2c(SCC(=O)NCc3ccc(F)cc3)nc3c([nH]c4ccccc43)c2=O)c1,-,-,?,-,16µM,-
O=C(Nc1ccccc1)N1CCC2(CC1)CCN(C(=O)Oc1ccccc1)CC2,-,-,0,-,?,-
CC(=O)OC1CCC2(C)C(CC(=O)C3C2CCC2(C)C(OC(C)=O)CCC32)C1 (stereo not given),0,0,?,0,?,0
CCCOc1ccc(CSc2nc3ccccc3[nH]2)cc1,11µM,?,8.2µM,-56,8.2µM,?
